# Unmarked numbers belong to inactive results.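 The calls were made as follows: active = growth AUC significantly below the DMSO wells by Dunnett test; inactive = the rest.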
# System: Carnobacterium 1 (Carnobacterium gallinarum)
# Assay: relative growth (AUC of 72 h growth curve relative to DMSO control, dAUC) (ratio); higher = more growth (less inhibition), active = hit call of the paper
# Details: 20 µM
# Protocol: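 Environmental bacterial isolates (Iceland stream sediment and Silwood Park soil) and whole stream-sediment communities were grown in LB from a 1:100 dilution with each pesticide at 20 µM (1% DMSO). A600 was read hourly for 72 h and the area under a spline-fitted growth curve (AUC) was computed. dAUC is the mean AUC of 3 biological replicates divided by the mean AUC of the DMSO controls. Significance was tested by Dunnett's test against the DMSO control.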
row,SMILES,relative growth
1,Oc1ccccc1-c1ccccc1,0.744
2,COc1cc(OC)nc(NC(=O)NS(=O)(=O)c2ncccc2C(=O)N(C)C)n1,1.09
3,COC(=O)c1ccccc1S(=O)(=O)NC(=O)Nc1nc(C)nc(OC)n1,1.2
4,O=C1C2(Cl)C3(Cl)C4(Cl)C(Cl)(Cl)C5(Cl)C3(Cl)C1(Cl)C5(Cl)C24Cl (configuration not stated),0.621
5,Nc1c(Cl)c(F)nc(OCC(=O)O)c1Cl,1.23
6,CC(C)OC(=O)Nc1cccc(Cl)c1,1.5
7,CNC(=O)CSP(=S)(OC)OC,0.894
8,CC1(C)CON(Cc2ccccc2Cl)C1=O,0.914
9,CON(C)C(=O)Nc1ccc(Cl)c(Cl)c1,1.02
10,CC1(C(=O)Nc2ccc(O)c(Cl)c2Cl)CCCCC1,0.935
11,COc1cc(C)c(C(=O)c2c(OC)ccc(Br)c2C)c(OC)c1OC,1.4
12,ClC1C(Cl)C(Cl)C(Cl)C(Cl)C1Cl (configuration not stated),0.955
13,CCOc1cc(Oc2ccc(C(F)(F)F)cc2Cl)ccc1[N+](=O)[O-],0.874
14,CC(C1CC1)C(O)(Cn1cncn1)c1ccc(Cl)cc1 (configuration not stated),1.34
15,COCC(=O)N(c1c(C)cccc1C)C(C)C(=O)OC (configuration not stated),1.13
16,CC(C)N1C(=O)c2ccccc2NS1(=O)=O,0.693
17,CC(C)OC(=O)C(C(=O)OC(C)C)=C1SCCS1,0.826
18,O=C(NC(=O)c1c(F)cccc1F)Nc1ccc(OC(F)(F)C(F)OC(F)(F)F)c(Cl)c1 (configuration not stated),0.745
19,CC1=NNC(=O)N(/N=C/c2cccnc2)C1,1.3
20,C[C@@H]1[C@@H](c2ccc(Cl)cc2)SC(=O)N1C(=O)NC1CCCCC1,0.881
21,CC(C)NC(=O)N1CC(=O)N(c2cc(Cl)cc(Cl)c2)C1=O,1.02
22,CC(COc1ccc(Oc2ccccc2)cc1)Oc1ccccn1 (configuration not stated),1.38
23,CCOc1ccc(C(C)(C)COCc2cccc(Oc3ccccc3)c2)cc1,0.99
24,O=C(Nc1ccc(F)cc1F)c1cccnc1Oc1cccc(C(F)(F)F)c1,1.1
25,CCOCN(C(=O)CCl)c1c(C)cccc1CC,1
26,CCc1cccc(C)c1N(C(=O)CCl)[C@@H](C)COC,1.04
27,CS(=O)(=O)c1cc(C(F)(F)F)ccc1C(=O)c1cnoc1C1CC1,1.43

# Source: the supplement of paper PMC12067926
